Reference: PubChem BioAssay AID1159580 (chemical genetic matrix, 2015)
The whole screen tested about 5,500 compounds, of which about 2,000 (36%) were called active. Not shown: some 18% with an inconclusive outcome. Cut-off read from the data, not from the text of the source: active = normalized growth mostly below about 0.91 (no sharp cut-off); inconclusive = no clear call, values can overlap the other calls; inactive = mostly above about 0.92. The list shows a part of the results.

Experiment: chemical genetic growth profiling, strain panel (AID 1159580);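 note: tested at 20 µM; growth read once vehicle control cultures reached saturation at 30 °C; 1 = growth at the plate median or of vehicle wells; lower values mean less growth of the strain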
Settings: growth OD

Measured: normalized growth

CCN1C[C@]2(C)CC[C@H](OC)[C@]34C2[C@H](O)[C@]2(OCO[C@@]25C[C@H](OC)[C@H]2C[C@]3(O)C5[C@H]2O)C14
inactive: S. cerevisiae deletion strains, locus YAL013W, strain DEP1, stronger effect = lower value 0.998 | S. cerevisiae deletion strains, locus YBR021W, strain FUR4, stronger effect = lower value 1.01 | S. cerevisiae deletion strains, locus YBR229C, strain ROT2, stronger effect = lower value 1.01 | S. cerevisiae deletion strains, locus YCL029C, strain bik1, stronger effect = lower value 1.01 | S. cerevisiae deletion strains, locus YDL035C, strain GPR1, stronger effect = lower value 1.03 | S. cerevisiae deletion strains, locus YDL074C, strain BRE1, stronger effect = lower value 1.04 | S. cerevisiae deletion strains, locus YDL101C, strain DUN1, stronger effect = lower value 1.01 | S. cerevisiae deletion strains, locus YDL134C, strain PPH21, stronger effect = lower value 1.01 | S. cerevisiae deletion strains, locus YDL185W, strain tfp1, stronger effect = lower value 1 | S. cerevisiae deletion strains, locus YDL192W, strain arf1, stronger effect = lower value 1.01 | S. cerevisiae deletion strains, locus YDR101C, strain arx1, stronger effect = lower value 0.995 | S. cerevisiae deletion strains, locus YDR150W, strain NUM1, stronger effect = lower value 0.988 | S. cerevisiae deletion strains, locus YDR162C, strain NBP2, stronger effect = lower value 0.992 | S. cerevisiae deletion strains, locus YDR318W, strain mcm21, stronger effect = lower value 1.01 | S. cerevisiae deletion strains, locus YDR388W, stronger effect = lower value 1.01 | S. cerevisiae deletion strains, locus YDR502C, strain sam2, stronger effect = lower value 0.998 | S. cerevisiae deletion strains, locus YEL061C, strain CIN8, stronger effect = lower value 0.994 | S. cerevisiae deletion strains, locus YER110C, stronger effect = lower value 1.01 | S. cerevisiae deletion strains, locus YER155C, strain BEM2, stronger effect = lower value 0.981 | S. cerevisiae deletion strains, locus YER167W, strain BCK2, stronger effect = lower value 1 | S. cerevisiae deletion strains, locus YGL078C, strain dbp3, stronger effect = lower value 0.998 | S. cerevisiae deletion strains, locus YGL086W, strain mad1, stronger effect = lower value 1 | S. cerevisiae deletion strains, locus YGL248W, strain PDE1, stronger effect = lower value 1 | S. cerevisiae deletion strains, locus YGR078C, strain PAC10, stronger effect = lower value 1.03 | S. cerevisiae deletion strains, locus YGR135W, strain pre9, stronger effect = lower value 1.01 | S. cerevisiae deletion strains, locus YGR229C, strain SMI1, stronger effect = lower value 0.999 | S. cerevisiae deletion strains, locus YGR252W, strain gcn5, stronger effect = lower value 1.02 | S. cerevisiae deletion strains, locus YHR030C, strain SLT2, stronger effect = lower value 0.999 | S. cerevisiae deletion strains, locus YHR079C, strain IRE1 (second series), stronger effect = lower value 1.01 | S. cerevisiae deletion strains, locus YHR094C, strain hxt1, stronger effect = lower value 1 | S. cerevisiae deletion strains, locus YHR129C, strain ARP1, stronger effect = lower value 1 | S. cerevisiae deletion strains, locus YHR200W, strain rpn10, stronger effect = lower value 1 | S. cerevisiae deletion strains, locus YIL066C, strain RNR3, stronger effect = lower value 1 | S. cerevisiae deletion strains, locus YIL073C, strain SPO22, stronger effect = lower value 1 | S. cerevisiae deletion strains, locus YIL125W, strain kgd1, stronger effect = lower value 1 | S. cerevisiae deletion strains, locus YIR030C, strain dcg1, stronger effect = lower value 1 | S. cerevisiae deletion strains, locus YJL095W, strain BCK1, stronger effect = lower value 1.04 | S. cerevisiae deletion strains, locus YJL134W, strain LCB3, stronger effect = lower value 0.999 | S. cerevisiae deletion strains, locus YJL168C, strain set2, stronger effect = lower value 1.01 | S. cerevisiae deletion strains, locus YJL187C, strain SWE1 (second series), stronger effect = lower value 1.01 | S. cerevisiae deletion strains, locus YJR043C, strain POL32, stronger effect = lower value 1.01 | S. cerevisiae deletion strains, locus YJR075W, strain HOC1, stronger effect = lower value 1 | S. cerevisiae deletion strains, locus YKL009W, strain mrt4, stronger effect = lower value 1.02 | S. cerevisiae deletion strains, locus YKL068W, stronger effect = lower value 0.991 | S. cerevisiae deletion strains, locus YKL085W, strain MDH1 (second series), stronger effect = lower value 0.999 | S. cerevisiae deletion strains, locus YKL085W, strain MDH1, stronger effect = lower value 0.999 | S. cerevisiae deletion strains, locus YKL190W, strain CNB1, stronger effect = lower value 0.967 | S. cerevisiae deletion strains, locus YKR001C, strain vps1, stronger effect = lower value 1.01 | S. cerevisiae deletion strains, locus YLR039C, strain RIC1, stronger effect = lower value 1.03 | S. cerevisiae deletion strains, locus YLR058C, strain SHM2, stronger effect = lower value 1.01 | S. cerevisiae deletion strains, locus YLR102C, strain apc9, stronger effect = lower value 1 | S. cerevisiae deletion strains, locus YLR262C, strain YPT6, stronger effect = lower value 1.03 | S. cerevisiae deletion strains, locus YLR268W, strain sec22, stronger effect = lower value 1.02 | S. cerevisiae deletion strains, locus YLR330W, strain CHS5, stronger effect = lower value 1.01 | S. cerevisiae deletion strains, locus YLR342W, strain FKS1 (second series), stronger effect = lower value 1.03 | S. cerevisiae deletion strains, locus YLR371W, strain rom2, stronger effect = lower value 1 | S. cerevisiae deletion strains, locus YLR418C, strain cdc73, stronger effect = lower value 1.04 | S. cerevisiae deletion strains, locus YML016C, strain PPZ1, stronger effect = lower value 1 | S. cerevisiae deletion strains, locus YML032C, strain rad52, stronger effect = lower value 1 | S. cerevisiae deletion strains, locus YML124C, strain tub3, stronger effect = lower value 1 | S. cerevisiae deletion strains, locus YMR078C, strain ctf18, stronger effect = lower value 1.01 | S. cerevisiae deletion strains, locus YMR223W, strain ubp8, stronger effect = lower value 0.998 | S. cerevisiae deletion strains, locus YMR263W, strain SAP30, stronger effect = lower value 0.998 | S. cerevisiae deletion strains, locus YMR307W, strain GAS1, stronger effect = lower value 1.07 | S. cerevisiae deletion strains, locus YNL067W, strain RPL9B, stronger effect = lower value 0.995 | S. cerevisiae deletion strains, locus YNL128W, strain TEP1, stronger effect = lower value 1 | S. cerevisiae deletion strains, locus YNL153C, strain GIM3, stronger effect = lower value 1 | S. cerevisiae deletion strains, locus YNL233W, strain BNI4, stronger effect = lower value 1.01 | S. cerevisiae deletion strains, locus YNL250W, strain rad50, stronger effect = lower value 0.999 | S. cerevisiae deletion strains, locus YNL271C, strain bni1, stronger effect = lower value 1.01 | S. cerevisiae deletion strains, locus YNL298W, strain CLA4, stronger effect = lower value 1 | S. cerevisiae deletion strains, locus YNL307C, strain MCK1, stronger effect = lower value 1.02 | S. cerevisiae deletion strains, locus YNL322C, strain KRE1, stronger effect = lower value 1 | S. cerevisiae deletion strains, locus YNR052C, strain pop2, stronger effect = lower value 1.01 | S. cerevisiae deletion strains, locus YOL006C, strain TOP1, stronger effect = lower value 1.02 | S. cerevisiae deletion strains, locus YOL012C, strain htz1 1.33 | S. cerevisiae deletion strains, locus YOL147C, strain pex11, stronger effect = lower value 1.01 | S. cerevisiae deletion strains, locus YOR061W, strain CKA2, stronger effect = lower value 1.01 | S. cerevisiae deletion strains, locus YOR069W, strain VPS5, stronger effect = lower value 1 | S. cerevisiae deletion strains, locus YOR136W, strain idh2, stronger effect = lower value 1.01 | S. cerevisiae deletion strains, locus YOR144C, strain elg1, stronger effect = lower value 1.01 | S. cerevisiae deletion strains, locus YOR184W, strain ser1, stronger effect = lower value 1.03 | S. cerevisiae deletion strains, locus YOR316C, strain cot1, stronger effect = lower value 1 | S. cerevisiae deletion strains, locus YPL055C, strain LGE1, stronger effect = lower value 0.987 | S. cerevisiae deletion strains, locus YPL241C, strain CIN2, stronger effect = lower value 0.998 | S. cerevisiae deletion strains, locus YPR119W, strain clb2, stronger effect = lower value 1 | S. cerevisiae deletion strains, locus YPR141C, strain kar3, stronger effect = lower value 1 | S. cerevisiae deletion strains, locus YPR163C, strain tif3, stronger effect = lower value 1.02 | S. cerevisiae deletion strains, locus YPR167C, strain met16, stronger effect = lower value 1.01 | S. cerevisiae deletion strains, strain wtn01, stronger effect = lower value 1 | S. cerevisiae strains, strain wild type, stronger effect = lower value 0.987
